High-throughput results deposited in PubChem BioAssay by National Center for Advancing Translational Sciences (NCATS).
Hits are enriched below; roughly 6.6% of the tested compounds scored in any of these assays.
TGFb inhibitor – qHTS for Inhibitors of TGF-b; Potency, µM (highest dose often 46.1 µM), hits mostly inhibitors; 1.2% of 410,000 active; HepG2 CAGA-GFP TGF-b/SMAD3 reporter, GFP fluorescence, 18 h; TGF-beta stimulated, 500 pg/mL final; note: nearly all actives have a fitted effect of over 65% in size
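Inhibition was scored as loss of TGF-beta-induced (500 pg/mL final, 18 hours, 37 degrees C) GFP in HEPG2 cells carrying a CAGA-GFP reporter, in DMEM with 1% FBS. Well GFP was summed per cell; Activity was normalised to unstimulated and stimulated DMSO wells, then concentration-response fitting.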
HT1080 IDH1KD tx – qHTS for induction of synthetic lethality in tumor cells producing 2HG: qHTS for the HT-1080-IDH1KD cell line; 2% of 360,000 active; HT-1080 IDH1 knockdown viability, ATP luminescence, 48 h; Potency, µM (titrated, usually from 46.1 µM), most hits filed as cytotoxic
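Luminescent ATP read-out (CellTiter-Glo, 10 min at room temperature) after 48 h compound exposure at 37 °C gave viability of IDH1-knockdown HT-1080 cells. Activity was normalised to DMSO and cell-free wells, then fitted as concentration-response curves.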
HepG2 tox – qHTS for Inhibitors of TGF-b: Cytotox Counterscreen | HepG2 CAGA-GFP viability, ATP luminescence, 18 h | 0.76% of 410,000 active | Potency, µM (doses to about 46.1 µM), hits mostly cytotoxic
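CellTiter-Glo luminescence gave cytotoxicity after 18 hours at 37 degrees C. The cells were HepG2 CAGA-GFP in 1% FBS DMEM, stimulated with 500 pg/mL TGF-beta after compound addition. %Activity was normalised to no-cell wells (complete cell-killing) and DMSO (no toxicity), and curves were fitted and classified.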
KB-3-1 cytotox – qHTS assay for MDR1-selective chemotherapeutics: Primary screen using the parental adenocarcinoma cell KB-3-1. KB-3-1 viability, CellTiter-Glo ATP luminescence, 72 h. Potency, µM (series often up to 46.1 µM), actives largely listed as cytotoxic. 1.4% of 400,000 active. AID 1347075, 2019; note: nearly all actives have a fitted effect of over 60% in size
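Luminescent ATP read-out (CellTiter-Glo) measures survival of drug-naive KB-3-1 cells after 72 h compound exposure at 37 °C. Titration series was screened from lowest to highest concentration, with DMSO vehicle plates as background controls.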
HT1080-NT tox – qHTS for induction of synthetic lethality in tumor cells producing 2HG: qHTS for the HT-1080-NT fibrosarcoma cell line | HT-1080-NT fibrosarcoma viability, CellTiter-Glo ATP luminescence, 48 h | 1.6% of 360,000 active | Potency, µM (top dose mostly 46.1 µM), most hits filed as cytotoxic;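 note: NT is the 2HG producing partner of a matched IDH1 knockdown line; nearly all actives have a fitted effect of over 55% in size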
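Read-out is CellTiter-Glo luminescence after 10 minutes at room temperature, following 48 hours' compound treatment of HT-1080-NT cells (750 cells/well, RPMI, 5% FBS, 37 degrees C).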
KB-V1 cytotox – qHTS assay for MDR1-selective chemotherapeutics: Primary screen using the drug-selected MDR subline cells KB-V1; KB-V1 MDR cells viability, CellTiter-Glo, 72 h; Potency, µM (top dose mostly 46.1 µM), usual class: cytotoxic; 3.4% of 400,000 active; AID 1347076, 2019; note: nearly all actives have a fitted effect of over 60% in size
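Potencies derive from concentration-effect curves fitted to normalized luminescence (CellTiter-Glo) of KB-V1 cells treated for 72 h at 37 degrees C in phenol-red-free DMEM containing 10% FBS.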
Large screens that a line does not name were inactive. Calls come from the whole dose curve; as a rule, active = well fitted curve in the direction sought with a large enough effect; inconclusive = small, poorly fitted or top-dose-only effect, or another doubt; inactive = no such curve, though single readings can be large; an effect the other way counts as inactive or inconclusive.

C#CCN1C=C(C(=O)OCC)C(C)NS1(=O)=O (stereo not given)	none
COc1cc(OC)cc(C(=O)Nc2ccccc2C(=O)NC2CC2)c1	TGFb inhibitor inconclusive, HT1080 IDH1KD tx inconclusive, KB-3-1 cytotox inconclusive, KB-V1 cytotox 6.5µM
Cc1nc(NC(N)=S)sc1C(=O)Nc1ccccc1	HT1080 IDH1KD tx inconclusive, HepG2 tox 11µM, KB-3-1 cytotox inconclusive
COc1ccc(CN(C(=S)Nc2ccccc2)C2CC(=O)N(c3ccccc3)C2=O)cc1 (stereo not given)	KB-V1 cytotox 4.6µM
O=C(NN=Cc1cc(Cl)ccc1[N+](=O)[O-])c1ccco1	KB-V1 cytotox 15µM
Cc1ccc(S(=O)(=O)c2nnn3c2nc(N2CCN(c4ccc(F)cc4)CC2)c2cc(Cl)ccc23)cc1C	none (no result: HT1080 IDH1KD tx, HT1080-NT tox)
O=C(NC1CCCCC1)c1ccccc1NC(=O)C1CC1	KB-V1 cytotox 16µM
FC(F)(Cl)c1nnc2ccc(Cl)nn12	HT1080 IDH1KD tx inconclusive, KB-3-1 cytotox 6.5µM, HT1080-NT tox inconclusive, KB-V1 cytotox inconclusive
CCOC(=O)c1cc(NC(=O)N(CC)C2CCCCC2)c(C)nc1C	KB-V1 cytotox 23µM
CCCCC[n+]1ccn(C2=C([O-])c3ccccc3C(=O)/C2=N\S(=O)(=O)c2ccc(Br)cc2)c1	TGFb inhibitor 1.6µM, HepG2 tox 4µM, KB-3-1 cytotox inconclusive
Cc1ccc(S(=O)(=O)N/N=C2/CC(c3ccccc3)Oc3ccccc32)cc1[N+](=O)[O-] (stereo not given)	none
CC(CNC(=O)c1ccc2c(c1)nc1n2CCCCC1)c1ccccc1 (stereo not given)	none (no result: HT1080 IDH1KD tx, HT1080-NT tox)
CCSc1nc(-c2ccccc2OC)nc2c1Cc1c(CO)cnc(C)c1O2	none (no result: HT1080 IDH1KD tx, KB-3-1 cytotox, HT1080-NT tox, KB-V1 cytotox)
Cc1ccc(S(=O)(=O)/N=C(\N)Nc2nc(C)c3cc(C)ccc3n2)cc1	HT1080 IDH1KD tx inconclusive, KB-V1 cytotox 14.6µM
CC(C)C(=O)N(Cc1cc2ccccc2[nH]c1=O)C(C)C	KB-V1 cytotox 16µM
CC(=O)Nc1ccc(S(=O)(=O)N2CCCc3ccccc32)cc1	TGFb inhibitor inconclusive, HT1080 IDH1KD tx 7.1µM, HT1080-NT tox 8.9µM, KB-V1 cytotox inconclusive
Cc1ccc(CNC(=O)CN(c2ccc(C)cc2)S(=O)(=O)c2c(C)n[nH]c2C)cc1	none
CC(=O)N1CCC2(CC1)CC(=O)c1cc(OCC(=O)NCc3ccc(C)cc3)ccc1O2	KB-V1 cytotox 18µM
Cn1c(CS(=O)Cc2c(Cl)cccc2Cl)nnc1SCc1c(Cl)cccc1Cl (stereo not given)	HT1080 IDH1KD tx inconclusive, KB-V1 cytotox 5.8µM
COc1ccc(Cl)cc1C(=O)Nc1ccc([N+](=O)[O-])cc1Cl	none (no result: HT1080 IDH1KD tx, HT1080-NT tox)
Cc1ccccc1NC(=O)Cn1c(=O)n(Cc2ccco2)c(=O)c2cccnc21	none (no result: HT1080 IDH1KD tx, HT1080-NT tox)
N#C/C(=C/c1ccc(N2CCOCC2)o1)c1ccc(Cl)cc1	HT1080 IDH1KD tx 3.5µM, HT1080-NT tox 6.3µM, KB-V1 cytotox inconclusive
COc1cccc(CN2CCC2(C)C(=O)Nc2cccc(Oc3ccccc3)c2)c1F (stereo not given)	TGFb inhibitor inconclusive, HT1080 IDH1KD tx 6.51µM, KB-3-1 cytotox inconclusive, HT1080-NT tox inconclusive, KB-V1 cytotox 7.31µM
COc1ccccc1NC(=O)c1cc2ccccc2o/c1=N\O	KB-V1 cytotox 2.59µM
CSc1ncc(Cl)c(C(=O)N(Cc2ccc(C(C)C)cc2)C2CCS(=O)(=O)C2)n1 (stereo not given)	none (no result: HT1080 IDH1KD tx, HT1080-NT tox)
Cc1ccc(NC(=O)N(C2CCCCC2)C(C)c2cccnc2)cc1C (stereo not given)	none
CNC(=O)C1CCC(Cn2c(=O)c3sccc3n(CC(=O)N3CCCC(C)C3)c2=O)CC1 (stereo not given)	none (no result: HT1080 IDH1KD tx, HT1080-NT tox)
COc1ccc(-c2noc(CSc3nnc(C)n3-c3ccc(C)cc3)n2)cc1	none (no result: HT1080 IDH1KD tx, KB-3-1 cytotox, HT1080-NT tox, KB-V1 cytotox)
CN(c1ccc(OCCOc2ccccc2Cl)cc1)S(=O)(=O)c1ccccc1	KB-V1 cytotox 16µM
CCN1CC=C2C(C1)C(c1ccc(Cl)s1)C(C#N)=C(N)C2(C#N)C#N (stereo not given)	KB-V1 cytotox 15µM
O=C(NCc1ccc(F)cc1Cl)c1ccc(CSCc2ccccc2Cl)o1	TGFb inhibitor 13µM (no result: HT1080 IDH1KD tx, KB-3-1 cytotox, HT1080-NT tox, KB-V1 cytotox)
COCc1cc(/C=N\NC(=O)Cc2ccc(OC)cc2)ccc1OC	KB-V1 cytotox 23.1µM
O=C(Nc1c(Cl)cccc1Cl)c1cc(-c2cccc(O)c2)on1	none (no result: HT1080 IDH1KD tx, HT1080-NT tox)
Cc1ccc(CN2CC(C(=O)N(CC(C)C)c3c(N)n(Cc4ccccc4)c(=O)[nH]c3=O)CC2=O)cc1 (stereo not given)	none
CCOc1ccc(N(Cc2ccc(C(=O)O)cc2)S(=O)(=O)c2ccc(C)cc2)cc1	TGFb inhibitor inconclusive, HT1080 IDH1KD tx 7.3µM, KB-3-1 cytotox inconclusive, HT1080-NT tox inconclusive, KB-V1 cytotox inconclusive
CCn1c(SCc2cc(=O)[nH]c3ccccc23)nc2c1c(=O)n(C)c(=O)n2C	KB-V1 cytotox 16µM
